Measurements: PubChem BioAssay (NCATS)
Results filed as inconclusive are left out. Entries that show only a call come without a potency. Calls of active or inactive are those of the source. Calls follow the shape of the dose curve; as a rule, active = well fitted inhibition curve with a large enough effect; inconclusive = small, poorly fitted or top-dose-only effect; inactive = flat fitted curve, though single readings scatter.

Tests used:
Experiment in all cases: qHTS profiling for inhibitors of Plasmodium falciparum proliferation (AID 504749); also: nearly all actives have a fitted effect of over 60% in size
Settings in all cases: P. falciparum in erythrocytes, SYBR Green DNA, 72 h; series mostly up to 28.7 µM
CP237 = tested on: CP237
Procedure, shortened: (§1)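 In a 72 h erythrocytic culture (37 C, humidified, 5% CO2) at 2.5% hematocrit and 0.3% starting parasitemia, compounds were tested; SYBR Green I in detergent lysis buffer stained parasite DNA overnight.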

CP250 = tested on: CP250
Procedure, shortened: as §1

CP265 = tested on: CP265
Procedure, shortened: as §1

CP266 = tested on: CP266
Procedure, shortened: as §1

CP260 = tested on: CP260
Procedure, shortened: as §1

CP262 = tested on: CP262
Procedure, shortened: as §1

CP238 = tested on: CP238
Procedure, shortened: as §1

CP247 = tested on: CP247
Procedure, shortened: as §1

CP252 = tested on: CP252
Procedure, shortened: as §1

CP256 = tested on: CP256
Procedure, shortened: as §1
Potency is read from the fitted curve at half-maximal effect.

SMILES | Potency (CP237) | Potency (CP250) | Potency (CP265) | Potency (CP266) | Potency (CP260) | Potency (CP262) | Potency (CP238) | Potency (CP247) | Potency (CP252) | Potency (CP256)
OC(CCN1CCCCC1)(c1ccccc1)c1ccccc1 | 4.47 µM (active) | inactive | 8.91 µM (active) | inactive | – | – | – | – | – | –
CC(C)NC[C@@H](O)COc1cccc2ccccc12 | 5.01 µM (active) | inactive | 10 µM (active) | inactive | 12.6 µM (active) | inactive | – | – | – | –
CCCCCCC[N+](CC)(CC)CCCCc1ccc(Cl)cc1 | 2.82 µM (active) | 3.16 µM (active) | 2.82 µM (active) | 2.56 µM (active) | 2.24 µM (active) | – | 2.51 µM (active) | 2.51 µM (active) | 2.51 µM (active) | 2.24 µM (active)
CCCCCCCCCCCCCCNCCO | 4.47 µM (active) | – | – | inactive | 4.47 µM (active) | inactive | – | 10 µM (active) | – | –
CCN(CC)CCOc1ccc(C(O)(Cc2ccc(Cl)cc2)c2ccc(C)cc2)cc1 (configuration not stated) | 7.94 µM (active) | – | – | – | 11.2 µM (active) | – | – | 10 µM (active) | – | –
COc1cccc2c1C(=O)c1c(O)c3c(c(O)c1C2=O)C[C@@](O)(C(C)=O)C[C@@H]3O[C@H]1C[C@H](N)[C@H](O)[C@H](C)O1 | 1 µM (active) | 1 µM (active) | 2 µM (active) | 8.49 µM (active) | 1.12 µM (active) | – | 3.98 µM (active) | 1.41 µM (active) | 1.12 µM (active) | 1 µM (active)
CN1CCC[C@@H]1c1cccnc1 | inactive | inactive | inactive | inactive | inactive | – | inactive | inactive | inactive | inactive
CC/C(=C(/CC)c1ccc(O)cc1)c1ccc(O)cc1 | inactive | inactive | inactive | inactive | – | – | inactive | inactive | inactive | –
CN(C)CCCOc1nn(Cc2ccccc2)c2ccccc12 | 3.16 µM (active) | inactive | – | inactive | inactive | inactive | inactive | – | inactive | inactive
CCOC(=O)COc1ccc2c(C)c(CCN(CC)CC)c(=O)oc2c1Cl | inactive | inactive | – | inactive | inactive | inactive | – | inactive | – | –
CN(C)C(=S)SC(=S)N(C)C | 10 µM (active) | 11.2 µM (active) | – | inactive | 10 µM (active) | inactive | – | – | – | 10 µM (active)
Cc1c(C)n(CCN(C)C)c2ccc(C(=O)OCCN(C)C)cc12 | 11.2 µM (active) | inactive | inactive | inactive | – | inactive | inactive | inactive | inactive | inactive
COc1ccc(CN2CCN(C(c3ccc(F)cc3)c3ccc(F)cc3)CC2)c(OC)c1OC | 8.91 µM (active) | 8.91 µM (active) | 11.2 µM (active) | – | 7.94 µM (active) | – | – | 10 µM (active) | 10 µM (active) | –
CN(C)/N=N/c1nc[nH]c1C(N)=O | inactive | inactive | inactive | inactive | inactive | inactive | inactive | inactive | inactive | –
COCc1c(C(C)C)nc(C(C)C)c(/C=C/[C@@H](O)C[C@@H](O)CC(=O)O)c1-c1ccc(F)cc1 | inactive | inactive | inactive | inactive | inactive | inactive | inactive | – | inactive | inactive
COc1c(C)c2c(c(O)c1C/C=C(\C)CCC(=O)O)C(=O)OC2 | 3.55 µM (active) | 3.16 µM (active) | 3.16 µM (active) | – | 3.16 µM (active) | – | 3.16 µM (active) | – | 2.51 µM (active) | 3.16 µM (active)
CCN(CC)CCOC(=O)C(c1ccccc1)C1CCCCC1 (configuration not stated) | inactive | inactive | inactive | inactive | – | inactive | inactive | inactive | inactive | inactive
CCOC(=O)/C=C(C)/C=C/C=C(C)/C=C/c1c(C)cc(OC)c(C)c1C | inactive | – | – | – | – | – | – | – | – | –
